Assay outcomes as filed in PubChem.
EWS-Fli inh: EWS/Fli-driven NR0B1 reporter inhibitors, primary screen, A673 cells, NR0B1 luciferase, luminescence, MLPCN library; inhibition, % at 12.6 µM; 350,000 tested, 0.67% active; viability-normalised; AID 651661, 2012;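 active means mean inhibition of at least 50% after viability correction, with every replicate also passing that limit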;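 further: firefly luciferase signal divided by Alamar Blue viability fluorescence both relative to DMSO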
Ecoli rRNA inh: reduced GFP signal of wild-type E. coli, primary screen, bacterial rRNA inhibitor project, GFP/RFP fluorescence, OD600, single point | E. coli WT GFP vs humanized-ribosome RFP mutants, 24 h; stronger effect = lower value; DMSO median 0, no signal -100 | GFP signal change (wild-type ribosome), % (concentration not given with the values) | 350,000 tested, 1.6% active;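 active means significant combined selectivity score with lowered wild-type GFP, culture density cut under 30%, mutant RFP and density less affected; inactive means any of these conditions unmet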
PAX8 inh HTS: inhibitors of PAX8-driven TPO luciferase reporter, primary screen, RMG-I cells, single concentration | 360,000 tested, 1.2% active | inhibition, % at 12.6 µM | AID 652154, 2013 | SteadyGlo, 24 h;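 active means mean replicate inhibition at least 60% with every replicate also reaching 60%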;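 further: luciferase light reporting Pax8 driven TPO promoter activity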
LGR2 antag: inhibitors of bursicon-induced LGR2 CRE-luciferase signal, primary screen, cell-based, HEK293, CRE-luciferase reporter, bursicon stimulation | bursicon-stimulated, 4 h | inhibition, % at 9.99 µM | Drosophila bursicon receptor LGR2 (rickets) | 380,000 tested, 0.35% active;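 active means drop in luminescence signal, shown as inhibition above about 50% in the replicate tests, limit read from the data, passing the limit was not always enough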;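 further: agonist challenge used bursicon conditioned medium at about half maximal strength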
SIRT5 block: SIRT5 desuccinylase inhibitors, primary screen, biochemical, fluorescence imaging, single point, set 5 | NAD-dependent protein deacylase sirtuin-5, mitochondrial (Homo sapiens), Q9NXA8 | Purified SirT5, succinyl-peptide AMC, trypsin-coupled fluorescence | inhibition, % at 15 µM | 330,000 tested, 1.1% active | AID 652115, 2013; in the data active means inhibition above about 15%
Target sequence (Q9NXA8 whole entry, looked up): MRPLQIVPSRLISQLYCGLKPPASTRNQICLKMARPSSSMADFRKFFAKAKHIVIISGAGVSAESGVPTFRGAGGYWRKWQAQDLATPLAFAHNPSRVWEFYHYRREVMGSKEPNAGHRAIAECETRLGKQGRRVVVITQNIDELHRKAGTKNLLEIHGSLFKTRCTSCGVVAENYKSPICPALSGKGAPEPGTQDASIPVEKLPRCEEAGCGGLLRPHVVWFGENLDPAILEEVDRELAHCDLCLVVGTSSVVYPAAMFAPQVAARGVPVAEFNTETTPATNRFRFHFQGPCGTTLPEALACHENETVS
PGC1a acetyl inh: inhibitors of PGC1a acetylation signal, primary screen, cell-based, U2OS, AlphaScreen, inhibitor mode; AlphaScreen anti-acetyl-lysine; with virally co-expressed GCN5 acetyltransferase; inhibition, % at 15.6 µM; 350,000 tested, 0.17% active; AID 651687, 2012;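 active means every replicate shows inhibition of at least 40%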
Hits are given with their value; 0 = inactive; - = no result given. The list is not random: actives were taken first. Their share in the collection is about 3.4%.

SMILES	EWS-Fli inh	Ecoli rRNA inh	PAX8 inh HTS	LGR2 antag	SIRT5 block	PGC1a acetyl inh
COc1ccc(NC(=O)N(C)C[C@H]2Oc3ccc(NC(=O)Cc4ccccc4)cc3CC(=O)N([C@@H](C)CO)C[C@H]2C)cc1	0	0	0	0	-	0
COc1cc(/C=C/C(=O)Nc2ccc3nc4n(c(=O)c3c2)CCCC4)cc(OC)c1OC	0	0	0	0	0	-
CC(C)NC(=O)Nc1cccc2c1O[C@@H](CN(C)C)[C@@H](C)CN(C)C2=O	-	0	-	-	-	-
C[C@H]1CN([C@@H](C)CO)C(=O)Cc2cc(NC(=O)Cc3ccccc3)ccc2O[C@H]1CN(C)Cc1ccc(Cl)c(Cl)c1	0	0	0	0	0	0
CCC(=O)Nc1ccc2c(c1)C(=O)N(C)[C@@H]1CC[C@@H](CC(=O)N3CCc4ccccc4C3)O[C@H]1CO2	0	0	0	0	-	0
CO[C@H]1CN(C)C(=O)c2cccc(C#N)c2OC[C@H]2O[C@H](CC[C@@H]2OC)CCN(C)C(=O)[C@H]1C	0	0	0	0	21	0
COc1ccc(-n2cc(-c3ccc(OC(F)F)cc3)[n+]3c2CCCCC3)cc1	0	0	86	0	0	-
Cc1ccc(N/C(N)=N/c2nc(C)cc(N3CCCCC3)n2)c(C)c1	0	0	0	67	0	0
Cn1c(C(=O)Nc2ccc3c(c2)OCCO3)cc2sccc21	0	-31.6	-	0	0	0
O=C1NC(Cc2ccc(O)cc2)c2nc3ccc(F)cc3c(=O)n2-c2ncccc21 (stereo not drawn)	0	0	0	0	22	-
CCOC(=O)N1CCN(C(=O)/C(=C\c2cccs2)NC(=O)c2cccs2)CC1	0	0	0	0	0	-
N#C[C@@H]1[C@@H](c2ccc(C#CCC3CCCC3)cc2)[C@H](CO)N1C(=O)c1ccccn1	0	0	0	0	0	0
CNC[C@@H]1Oc2ccccc2CC(=O)N(C)C[C@H]1C	-	0	-	-	-	-
O=C(O)C[C@@H]1CC[C@@H](NC(=O)Nc2cc(F)ccc2F)[C@@H](CO)O1	0	0	0	0	0	0
CC(=O)Nc1ccc(C(=O)Nc2cc(C(F)(F)F)ccc2-n2cnc3ccccc32)cc1	-	-	0	0	-	-
CCOCCN1CCN(C2c3ccccc3CSc3ccccc32)CC1 (stereo not drawn)	0	-24.7	0	0	0	0
CC[n+]1ccc(/C=C/c2c[nH]c3ccccc23)cc1	0	0	75	0	0	-
COc1ccccc1S(=O)(=O)N(C)C[C@@H]1Oc2cc(C#CCC(C)C)ccc2S(=O)(=O)N([C@@H](C)CO)C[C@H]1C	0	0	-	0	30	0
C[C@@H]1CCCCO[C@H](CN(C)S(=O)(=O)c2ccccc2)[C@@H](C)CN([C@@H](C)CO)C(=O)c2cc(NC(=O)Nc3ccc(C(F)(F)F)cc3)ccc2O1	0	0	72	0	0	0
O=C(CNCc1ccccc1)NCCCN1CCCC1=O	0	0	0	0	17.0	0
O=[N+]([O-])c1ccccc1C=NNC(=S)NN=Cc1ccccc1[N+](=O)[O-]	0	-20	0	0	-	0
CC(C)N=C(NS(=O)(=O)c1ccccc1)C(Cl)(Cl)Cl	0	0	96	62	-	0
CCNC(=O)C[C@@H]1CC[C@H]2[C@H](COc3ccc(NC(=O)c4ccccc4Cl)cc3C(=O)N2C)O1	0	0	0	0	-	0
Cc1cc(C)cc(NC(=O)COC(=O)CCC2CCCC2)c1	0	0	0	0	0	-
O=C(CN1C(=O)NC2(CCOc3ccccc32)C1=O)c1ccc(Cl)s1 (stereo not drawn)	0	-32	0	0	0	-
SMILES	EWS-Fli inh	Ecoli rRNA inh	PAX8 inh HTS	LGR2 antag	SIRT5 block	PGC1a acetyl inh
N#C[C@H]1[C@@H](c2ccc(C3=CCCCC3)cc2)[C@H](CO)N1C(=O)c1ccccn1	0	0	0	88	0	0
Cc1cccc(COC[C@H](Cc2ccccc2)N2CCN(C(=O)c3cc(Cl)cc(Cl)c3)CCC2=O)c1	0	0	0	0	41	-
C[C@@H]1CCCCO[C@H](CN(C)C(=O)Nc2ccccc2)[C@@H](C)CN([C@@H](C)CO)C(=O)c2cc(NS(=O)(=O)c3ccc(F)cc3)ccc2O1	0	0	0	0	-	0
COc1ccc2c3c([nH]c2c1)[C@H](CO)N(Cc1cccnc1)CC31CCN(C(=O)c2cccnc2)CC1	0	0	-	0	0	-
O=C(NCC1CCCCC1)c1ccc([N+](=O)[O-])cc1	0	0	0	0	-	0
COc1ccc(-c2cn(CC[C@H]3CC[C@@H](NS(=O)(=O)c4ccccc4C)[C@H](CO)O3)nn2)cc1	0	0	0	0	0	0
Cc1ccc(-n2cc(CN3CCN(Cc4nccn4C)CC3)c(-c3ccc(F)cc3)n2)cc1	0	0	0	0	112	0
C[C@H]1CN([C@@H](C)CO)C(=O)c2cc(NS(=O)(=O)c3cccs3)ccc2O[C@@H]1CN(C)S(=O)(=O)c1cccs1	0	0	0	0	-	0
CC(C)(C)NC(=S)Nc1cccc(C(F)(F)F)c1	0	-48	0	0	0	0
C[C@H]1CN([C@@H](C)CO)S(=O)(=O)c2ccc(C#Cc3ccccc3)cc2O[C@H]1CN(C)C(=O)C1CC1	0	0	-	0	0	0
Cc1cc(Br)cn2c(Cc3cccc(F)c3)c(-c3ccc(Cl)cc3)nc12	0	-31.5	0	0	0	0
CCCNC(=O)N1CC2(CN(Cc3ccccn3)C2)c2c(n(C)c3cc(OC)ccc23)[C@@H]1CO	0	0	-	0	-	0
O=C1C=CC(=O)N1CCCCCCN1C(=O)C=CC1=O	-	-	109.5	0	-	-
COc1cc(OC)c(/C=C2\C(=O)Nc3ccccc32)c(OC)c1	56	-	0	0	0	-
CN(C(=O)COC(=O)c1ccc(C(C)(C)C)cc1)C1CCS(=O)(=O)C1 (stereo not drawn)	0	0	0	0	0	0
CCC(=O)N1CC(=O)N2[C@H](C1)[C@@H](c1ccc(-c3ccccc3F)cc1)[C@@H]2CO	0	0	-	0	0	0
